Measured values reported in publication PMC8222333, “AsCas12a ultra nuclease facilitates the rapid generation of therapeutic cell medicines”.

B1: GCGC (dsDNA)
DNA 1: GCTATCTAGTGCTCAGTACGCACTGGCGCAGGAAACTTCTGGCAGGACCAGGTCATGAGATCGGAAGAGCACACGTCTGAACTCCAGTCA
DNA 2: TGACTGGAGTTCAGACGTGTGCTCTTCCGATCTCATGACCTGGTCCTGCCAGAAGTTTCCTGCGCCAGTGCGTACTGAGCACTAGATAGC
RNA: AAUUUCUACUCUUGUAGAUAGGAAACUUCUGGCAGGACC
B2: AACA (dsDNA)
DNA 1: GCTATCTAGTGCTCAGTACGCACTGAACAAGGAAACTTCTGGCAGGACCAGGTCATGAGATCGGAAGAGCACACGTCTGAACTCCAGTCA
DNA 2: TGACTGGAGTTCAGACGTGTGCTCTTCCGATCTCATGACCTGGTCCTGCCAGAAGTTTCCTTGTTCAGTGCGTACTGAGCACTAGATAGC
RNA: AAUUUCUACUCUUGUAGAUAGGAAACUUCUGGCAGGACC
B3: AAAC (dsDNA)
DNA 1: GCTATCTAGTGCTCAGTACGCACTGAAACAGGAAACTTCTGGCAGGACCAGGTCATGAGATCGGAAGAGCACACGTCTGAACTCCAGTCA
DNA 2: TGACTGGAGTTCAGACGTGTGCTCTTCCGATCTCATGACCTGGTCCTGCCAGAAGTTTCCTGTTTCAGTGCGTACTGAGCACTAGATAGC
RNA: AAUUUCUACUCUUGUAGAUAGGAAACUUCUGGCAGGACC
B4: GGGG (dsDNA)
DNA 1: GCTATCTAGTGCTCAGTACGCACTGGGGGAGGAAACTTCTGGCAGGACCAGGTCATGAGATCGGAAGAGCACACGTCTGAACTCCAGTCA
DNA 2: TGACTGGAGTTCAGACGTGTGCTCTTCCGATCTCATGACCTGGTCCTGCCAGAAGTTTCCTCCCCCAGTGCGTACTGAGCACTAGATAGC
RNA: AAUUUCUACUCUUGUAGAUAGGAAACUUCUGGCAGGACC
B5: GGCG (dsDNA)
DNA 1: GCTATCTAGTGCTCAGTACGCACTGGGCGAGGAAACTTCTGGCAGGACCAGGTCATGAGATCGGAAGAGCACACGTCTGAACTCCAGTCA
DNA 2: TGACTGGAGTTCAGACGTGTGCTCTTCCGATCTCATGACCTGGTCCTGCCAGAAGTTTCCTCGCCCAGTGCGTACTGAGCACTAGATAGC
RNA: AAUUUCUACUCUUGUAGAUAGGAAACUUCUGGCAGGACC
B6: GTAA (dsDNA)
DNA 1: GCTATCTAGTGCTCAGTACGCACTGGTAAAGGAAACTTCTGGCAGGACCAGGTCATGAGATCGGAAGAGCACACGTCTGAACTCCAGTCA
DNA 2: TGACTGGAGTTCAGACGTGTGCTCTTCCGATCTCATGACCTGGTCCTGCCAGAAGTTTCCTTTACCAGTGCGTACTGAGCACTAGATAGC
RNA: AAUUUCUACUCUUGUAGAUAGGAAACUUCUGGCAGGACC
B7: TACT (dsDNA)
DNA 1: GCTATCTAGTGCTCAGTACGCACTGTACTAGGAAACTTCTGGCAGGACCAGGTCATGAGATCGGAAGAGCACACGTCTGAACTCCAGTCA
DNA 2: TGACTGGAGTTCAGACGTGTGCTCTTCCGATCTCATGACCTGGTCCTGCCAGAAGTTTCCTAGTACAGTGCGTACTGAGCACTAGATAGC
RNA: AAUUUCUACUCUUGUAGAUAGGAAACUUCUGGCAGGACC
B8: GTCA (dsDNA)
DNA 1: GCTATCTAGTGCTCAGTACGCACTGGTCAAGGAAACTTCTGGCAGGACCAGGTCATGAGATCGGAAGAGCACACGTCTGAACTCCAGTCA
DNA 2: TGACTGGAGTTCAGACGTGTGCTCTTCCGATCTCATGACCTGGTCCTGCCAGAAGTTTCCTTGACCAGTGCGTACTGAGCACTAGATAGC
RNA: AAUUUCUACUCUUGUAGAUAGGAAACUUCUGGCAGGACC
B9: AAAG (dsDNA)
DNA 1: GCTATCTAGTGCTCAGTACGCACTGAAAGAGGAAACTTCTGGCAGGACCAGGTCATGAGATCGGAAGAGCACACGTCTGAACTCCAGTCA
DNA 2: TGACTGGAGTTCAGACGTGTGCTCTTCCGATCTCATGACCTGGTCCTGCCAGAAGTTTCCTCTTTCAGTGCGTACTGAGCACTAGATAGC
RNA: AAUUUCUACUCUUGUAGAUAGGAAACUUCUGGCAGGACC
B10: TGCC (dsDNA)
DNA 1: GCTATCTAGTGCTCAGTACGCACTGTGCCAGGAAACTTCTGGCAGGACCAGGTCATGAGATCGGAAGAGCACACGTCTGAACTCCAGTCA
DNA 2: TGACTGGAGTTCAGACGTGTGCTCTTCCGATCTCATGACCTGGTCCTGCCAGAAGTTTCCTGGCACAGTGCGTACTGAGCACTAGATAGC
RNA: AAUUUCUACUCUUGUAGAUAGGAAACUUCUGGCAGGACC
B11: GTAT (dsDNA)
DNA 1: GCTATCTAGTGCTCAGTACGCACTGGTATAGGAAACTTCTGGCAGGACCAGGTCATGAGATCGGAAGAGCACACGTCTGAACTCCAGTCA
DNA 2: TGACTGGAGTTCAGACGTGTGCTCTTCCGATCTCATGACCTGGTCCTGCCAGAAGTTTCCTATACCAGTGCGTACTGAGCACTAGATAGC
RNA: AAUUUCUACUCUUGUAGAUAGGAAACUUCUGGCAGGACC
B12: AACC (dsDNA)
DNA 1: GCTATCTAGTGCTCAGTACGCACTGAACCAGGAAACTTCTGGCAGGACCAGGTCATGAGATCGGAAGAGCACACGTCTGAACTCCAGTCA
DNA 2: TGACTGGAGTTCAGACGTGTGCTCTTCCGATCTCATGACCTGGTCCTGCCAGAAGTTTCCTGGTTCAGTGCGTACTGAGCACTAGATAGC
RNA: AAUUUCUACUCUUGUAGAUAGGAAACUUCUGGCAGGACC
B13: AAAA (dsDNA)
DNA 1: GCTATCTAGTGCTCAGTACGCACTGAAAAAGGAAACTTCTGGCAGGACCAGGTCATGAGATCGGAAGAGCACACGTCTGAACTCCAGTCA
DNA 2: TGACTGGAGTTCAGACGTGTGCTCTTCCGATCTCATGACCTGGTCCTGCCAGAAGTTTCCTTTTTCAGTGCGTACTGAGCACTAGATAGC
RNA: AAUUUCUACUCUUGUAGAUAGGAAACUUCUGGCAGGACC
B14: GTGC (dsDNA)
DNA 1: GCTATCTAGTGCTCAGTACGCACTGGTGCAGGAAACTTCTGGCAGGACCAGGTCATGAGATCGGAAGAGCACACGTCTGAACTCCAGTCA
DNA 2: TGACTGGAGTTCAGACGTGTGCTCTTCCGATCTCATGACCTGGTCCTGCCAGAAGTTTCCTGCACCAGTGCGTACTGAGCACTAGATAGC
RNA: AAUUUCUACUCUUGUAGAUAGGAAACUUCUGGCAGGACC
B15: TGCA (dsDNA)
DNA 1: GCTATCTAGTGCTCAGTACGCACTGTGCAAGGAAACTTCTGGCAGGACCAGGTCATGAGATCGGAAGAGCACACGTCTGAACTCCAGTCA
DNA 2: TGACTGGAGTTCAGACGTGTGCTCTTCCGATCTCATGACCTGGTCCTGCCAGAAGTTTCCTTGCACAGTGCGTACTGAGCACTAGATAGC
RNA: AAUUUCUACUCUUGUAGAUAGGAAACUUCUGGCAGGACC
B16: TCGG (dsDNA)
DNA 1: GCTATCTAGTGCTCAGTACGCACTGTCGGAGGAAACTTCTGGCAGGACCAGGTCATGAGATCGGAAGAGCACACGTCTGAACTCCAGTCA
DNA 2: TGACTGGAGTTCAGACGTGTGCTCTTCCGATCTCATGACCTGGTCCTGCCAGAAGTTTCCTCCGACAGTGCGTACTGAGCACTAGATAGC
RNA: AAUUUCUACUCUUGUAGAUAGGAAACUUCUGGCAGGACC

Molecular target: dAsCas12a E174R (Acidaminococcus sp., UniProt U2UMQ6 1-1307, E174R;D908A;E993A;D1235A)
Assay: Spec-seq (native PAGE EMSA with sequencing of bound and unbound); 25 mM Tris-HCl pH 7.4, 150 mM KCl, 5 mM MgCl2, 10% glycerol, 1 mM DTT, 40 ng/uL salmon sperm DNA; 400 nM Cas12a, 480 nM crRNA, 50 nM library, 37 C 1 h; native PAGE at room temperature; high values mean tight binding
Details: protein: recombinant
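Note: relative affinity from the bound to unbound sequence frequency ratio in Spec-seq.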

Binder	binding signal [lnKA]
B1	-8.88
B4	-8.85
B5	-8.97
B6	-9
B7	-8.98
B8	-8.52
B10	-8.73
B11	-8.95
B14	-8.98
B15	-8.93
B16	-8.87

Molecular target: dAsCas12a S542R (Acidaminococcus sp., UniProt U2UMQ6 1-1307, S542R;D908A;E993A;D1235A)
Assay: as above
Details: protein: recombinant

Binder	binding signal [lnKA]
B1	-8.38
B2	-8.12
B3	-8.48
B5	-8.43
B6	-8.01
B7	-7.99
B8	-6.38
B9	-8.45
B10	-7.76
B11	-8.41
B12	-7.9
B13	-8.41
B14	-8.4
B15	-8.02
B16	-8.02

Molecular target: d-enCas12a (Acidaminococcus sp., UniProt U2UMQ6 1-1307, E174R;S542R;K548R;D908A;E993A;D1235A)
Assay: as above
Details: protein: recombinant

Binder	binding signal [lnKA]
B1	-5.81
B2	-2.72
B3	-5.25
B4	-5.75
B5	-5.65
B6	-5.51
B7	-2.8
B8	-2.71
B9	-5.7
B10	-1.44
B11	-5.69
B12	-2.33
B13	-5.66
B14	-5.24
B15	-2
B16	-5.8

Molecular target: d-enCas12a-Ultra (Acidaminococcus sp., UniProt U2UMQ6 1-1307, E174R;S542R;K548R;M537R;F870L;D908A;E993A;D1235A)
Assay: as above
Details: protein: recombinant

Binder	binding signal [lnKA]
B1	-3.32
B2	-0.706
B3	-2.57
B4	-3.49
B5	-2.64
B6	-3.27
B7	-0.733
B8	-0.526
B9	-3.44
B10	-0.407
B11	-3.33
B12	-0.621
B13	-3.17
B14	-2.1
B15	-0.483
B16	-3.45
